Laboratory results taken from the supplement of paper PMC10849652.
The full data set covers some 7,900 targets. This sample favours those with a hit. About 0.6% of all pairs of compound and target were hits.

Columns and labels:
Assay in all cases: log2 fold change, soluble protein after heating vs DMSO (PISA); higher = thermal stabilisation; K562 cells, 10 uM, 30 min; active = over 0.2 and 3.5 SD of the protein, either way, in both replicates (recomputed)
[1] = compound: C1=CC=C(C=C1)[C@H](COC2=CC3=C(C=C2)NC(=O)N3)NC(=O)C4=CC=CN(C4=O)CC5=CC(=C(C=C5)F)F
Method in brief: (§1)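 K562 cells at 2×10^6 cells/mL were exposed to 10 μM compound for 30 min, then aliquots were heated for 3 min across 48°C-58°C, pooled, and extracted in PBS containing 0.5% NP-40 at 4°C. The supernatant after 21,000xg for 90 min was taken as soluble protein and measured by TMTpro 16plex LC-MS/MS with channel sums equalised. Thermal stability is reported relative to control samples, with values from duplicates. Fold changes are given on a log2 scale.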

[2] = compound: CC1=C(SC2=C1C(=N[C@H](C3=NN=C(N32)C)CC(=O)N)C4=CC=C(C=C4)Cl)C
Method in brief: as §1

[3] = compound: CC1=C2C(=CC=C1)N=C(N(C2=O)C3=CC=CC=C3C)CN4C=NC5=C(N=CN=C54)N
Method in brief: as §1

[4] = compound: Cc1sc2c(c1C)C(c1ccc(Cl)cc1)=N[C@@H](CC(=O)OC(C)(C)C)c1nnc(C)n1-2
Method in brief: as §1

[5] = compound: c1ccc([C@@H]2C[C@H]2NC2CCNCC2)cc1
Method in brief: as §1

Measured: log2 fold change

FNTA (UniProt P49354)
inactive: [1] -0.009 | [2] -0.024 | [3] 0.02 | [4] 0.04 | [5] -0.009

HNRNPK isoform 2 (UniProt P61978)
inactive: [1] -0.027 | [2] 0.012 | [3] 0.047 | [4] -0.023 | [5] 0.013

HAT1 (UniProt O14929)
inactive: [1] 0.009 | [2] -0.005 | [3] 0.007 | [4] -0.101 | [5] -0.05

GDPD1 (UniProt Q8N9F7)
UniProt Q8N9F7, sequence (Q8N9F7 whole entry, looked up): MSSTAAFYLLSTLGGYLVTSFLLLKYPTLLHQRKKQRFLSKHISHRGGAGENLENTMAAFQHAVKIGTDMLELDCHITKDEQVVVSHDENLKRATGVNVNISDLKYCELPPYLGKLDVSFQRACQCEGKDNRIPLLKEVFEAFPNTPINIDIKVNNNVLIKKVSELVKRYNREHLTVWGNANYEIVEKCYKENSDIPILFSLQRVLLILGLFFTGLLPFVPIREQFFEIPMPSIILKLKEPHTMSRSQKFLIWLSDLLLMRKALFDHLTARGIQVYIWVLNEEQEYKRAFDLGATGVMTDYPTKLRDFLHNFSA
inactive: [1] -0.054 | [2] 0.003 | [3] 0.057 | [4] -0.024 | [5] 0.034

HIST2H3A (UniProt Q71DI3)
inactive: [1] 0.068 | [2] -0.153 | [3] -0.266 | [4] -0.221 | [5] 0.192

GALNT11 (UniProt Q8NCW6)
inactive: [1] -0.027 | [2] 0.096 | [3] 0.093 | [4] -0.097 | [5] -0.027

GMEB1 (UniProt Q9Y692)
UniProt Q9Y692, sequence (Q9Y692 whole entry, looked up): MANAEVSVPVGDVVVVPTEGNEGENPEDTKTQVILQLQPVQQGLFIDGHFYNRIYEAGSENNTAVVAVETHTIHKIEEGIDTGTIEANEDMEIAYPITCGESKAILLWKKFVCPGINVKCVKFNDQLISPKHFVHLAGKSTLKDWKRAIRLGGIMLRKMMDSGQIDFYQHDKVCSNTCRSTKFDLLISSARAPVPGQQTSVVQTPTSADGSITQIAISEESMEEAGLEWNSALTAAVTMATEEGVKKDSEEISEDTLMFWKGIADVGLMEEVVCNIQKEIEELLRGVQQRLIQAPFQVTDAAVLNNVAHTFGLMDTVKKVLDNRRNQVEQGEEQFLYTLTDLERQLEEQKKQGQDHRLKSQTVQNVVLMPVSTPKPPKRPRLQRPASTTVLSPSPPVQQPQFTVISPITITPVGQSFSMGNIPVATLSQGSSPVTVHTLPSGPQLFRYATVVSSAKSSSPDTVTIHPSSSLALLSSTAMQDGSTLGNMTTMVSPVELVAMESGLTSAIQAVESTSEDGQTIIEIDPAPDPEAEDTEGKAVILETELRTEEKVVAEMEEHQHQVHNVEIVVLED
inactive: [1] 0.02 | [2] 0.084 | [3] -0.007 | [4] 0.024 | [5] 0.022

IFRD1 (UniProt O00458)
UniProt O00458, sequence (O00458 whole entry, looked up): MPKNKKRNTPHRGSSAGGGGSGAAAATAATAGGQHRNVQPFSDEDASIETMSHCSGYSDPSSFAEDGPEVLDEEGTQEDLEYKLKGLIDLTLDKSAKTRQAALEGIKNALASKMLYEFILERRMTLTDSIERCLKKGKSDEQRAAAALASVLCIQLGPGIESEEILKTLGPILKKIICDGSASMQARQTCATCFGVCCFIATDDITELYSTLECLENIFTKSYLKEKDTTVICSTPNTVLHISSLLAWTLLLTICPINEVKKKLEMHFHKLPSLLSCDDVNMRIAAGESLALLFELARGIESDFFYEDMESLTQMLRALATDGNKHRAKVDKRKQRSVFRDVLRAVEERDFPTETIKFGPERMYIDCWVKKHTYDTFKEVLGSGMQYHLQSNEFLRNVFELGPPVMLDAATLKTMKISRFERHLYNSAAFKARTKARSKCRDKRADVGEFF
inactive: [1] -0.011 | [2] -0.069 | [3] 0.049 | [4] 0.02 | [5] 0.004

GOLPH3 (UniProt Q9H4A6)
inactive: [1] -0.035 | [2] 0.06 | [3] 0.04 | [4] -0.077 | [5] -0.021

FUT8 (UniProt Q9BYC5)
inactive: [1] 0 | [2] 0.068 | [3] -0.06 | [4] -0.168 | [5] 0.049

GTF2A1 (UniProt P52655)
inactive: [1] 0.04 | [2] -0.021 | [3] -0.01 | [4] -0.004 | [5] -0.006

HDAC7 isoform 5 (UniProt Q8WUI4)
UniProt Q8WUI4, sequence (Q8WUI4 whole entry, looked up): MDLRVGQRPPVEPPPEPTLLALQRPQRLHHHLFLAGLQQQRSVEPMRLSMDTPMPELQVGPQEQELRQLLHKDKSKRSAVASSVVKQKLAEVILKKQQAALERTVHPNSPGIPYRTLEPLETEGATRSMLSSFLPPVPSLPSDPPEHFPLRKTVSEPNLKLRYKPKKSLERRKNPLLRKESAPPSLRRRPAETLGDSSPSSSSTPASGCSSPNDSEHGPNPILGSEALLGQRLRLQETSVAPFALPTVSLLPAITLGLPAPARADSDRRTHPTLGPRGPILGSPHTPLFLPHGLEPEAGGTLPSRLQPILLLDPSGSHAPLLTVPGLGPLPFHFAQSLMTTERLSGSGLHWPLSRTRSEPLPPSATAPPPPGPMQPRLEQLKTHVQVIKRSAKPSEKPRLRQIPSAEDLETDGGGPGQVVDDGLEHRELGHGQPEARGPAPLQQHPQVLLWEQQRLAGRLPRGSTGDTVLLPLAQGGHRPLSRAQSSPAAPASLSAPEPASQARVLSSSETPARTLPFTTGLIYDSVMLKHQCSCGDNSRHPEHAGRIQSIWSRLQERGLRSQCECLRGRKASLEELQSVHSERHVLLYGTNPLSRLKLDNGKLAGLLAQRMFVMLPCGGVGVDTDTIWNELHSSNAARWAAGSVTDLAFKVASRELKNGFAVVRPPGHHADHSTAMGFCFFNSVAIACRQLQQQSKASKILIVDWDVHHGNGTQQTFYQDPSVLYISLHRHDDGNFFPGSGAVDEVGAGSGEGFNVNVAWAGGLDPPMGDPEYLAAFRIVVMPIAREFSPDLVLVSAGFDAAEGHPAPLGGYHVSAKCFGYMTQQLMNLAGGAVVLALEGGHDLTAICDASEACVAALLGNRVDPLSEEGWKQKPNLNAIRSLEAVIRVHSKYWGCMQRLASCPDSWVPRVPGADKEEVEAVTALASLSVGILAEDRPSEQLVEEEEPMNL
inactive: [1] -0.008 | [2] 0.039 | [3] -0.004 | [4] -0.026 | [5] -0.003

HOOK3 (UniProt Q86VS8)
UniProt Q86VS8, sequence (Q86VS8 whole entry, looked up): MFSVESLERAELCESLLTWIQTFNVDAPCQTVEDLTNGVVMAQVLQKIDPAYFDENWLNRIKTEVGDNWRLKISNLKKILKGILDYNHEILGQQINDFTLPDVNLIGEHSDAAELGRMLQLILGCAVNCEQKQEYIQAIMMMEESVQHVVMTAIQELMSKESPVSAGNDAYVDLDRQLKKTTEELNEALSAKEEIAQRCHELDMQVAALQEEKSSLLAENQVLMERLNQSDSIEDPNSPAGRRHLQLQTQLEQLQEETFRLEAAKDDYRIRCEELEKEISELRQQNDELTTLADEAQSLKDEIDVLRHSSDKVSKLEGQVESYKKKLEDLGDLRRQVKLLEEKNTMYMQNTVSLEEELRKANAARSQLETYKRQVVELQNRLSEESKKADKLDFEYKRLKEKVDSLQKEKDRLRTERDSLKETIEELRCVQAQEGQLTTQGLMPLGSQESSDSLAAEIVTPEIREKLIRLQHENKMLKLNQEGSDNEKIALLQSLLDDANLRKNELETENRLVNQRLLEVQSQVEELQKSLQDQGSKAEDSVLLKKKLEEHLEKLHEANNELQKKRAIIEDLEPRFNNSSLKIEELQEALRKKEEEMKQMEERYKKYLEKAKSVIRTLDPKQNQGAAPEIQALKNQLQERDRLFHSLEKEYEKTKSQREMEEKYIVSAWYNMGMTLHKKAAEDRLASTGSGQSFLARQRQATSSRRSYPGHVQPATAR
inactive: [1] -0.065 | [2] -0.003 | [3] 0.018 | [4] 0 | [5] 0.024

GDE1 (UniProt Q9NZC3)
UniProt Q9NZC3, sequence (Q9NZC3 whole entry, looked up): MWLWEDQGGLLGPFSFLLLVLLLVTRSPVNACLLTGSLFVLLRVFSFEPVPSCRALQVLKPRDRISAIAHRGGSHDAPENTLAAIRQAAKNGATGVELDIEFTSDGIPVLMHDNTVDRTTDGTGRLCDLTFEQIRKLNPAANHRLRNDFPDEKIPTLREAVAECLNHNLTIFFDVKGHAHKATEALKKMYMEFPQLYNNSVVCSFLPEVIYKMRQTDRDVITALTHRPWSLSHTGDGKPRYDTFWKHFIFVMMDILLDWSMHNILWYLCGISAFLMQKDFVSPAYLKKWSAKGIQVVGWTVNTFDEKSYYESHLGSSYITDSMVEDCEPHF
inactive: [1] -0.019 | [2] 0.037 | [3] 0.025 | [4] -0.078 | [5] -0.055

HSPA8 (UniProt P11142)
inactive: [1] -0.019 | [2] -0.032 | [3] -0.02 | [4] 0.005 | [5] -0.008

FAM91A1 (UniProt Q658Y4)
inactive: [1] 0 | [2] 0.04 | [3] 0.028 | [4] 0.013 | [5] -0.043

HIP1 (UniProt O00291)
UniProt O00291, sequence (O00291 whole entry, looked up): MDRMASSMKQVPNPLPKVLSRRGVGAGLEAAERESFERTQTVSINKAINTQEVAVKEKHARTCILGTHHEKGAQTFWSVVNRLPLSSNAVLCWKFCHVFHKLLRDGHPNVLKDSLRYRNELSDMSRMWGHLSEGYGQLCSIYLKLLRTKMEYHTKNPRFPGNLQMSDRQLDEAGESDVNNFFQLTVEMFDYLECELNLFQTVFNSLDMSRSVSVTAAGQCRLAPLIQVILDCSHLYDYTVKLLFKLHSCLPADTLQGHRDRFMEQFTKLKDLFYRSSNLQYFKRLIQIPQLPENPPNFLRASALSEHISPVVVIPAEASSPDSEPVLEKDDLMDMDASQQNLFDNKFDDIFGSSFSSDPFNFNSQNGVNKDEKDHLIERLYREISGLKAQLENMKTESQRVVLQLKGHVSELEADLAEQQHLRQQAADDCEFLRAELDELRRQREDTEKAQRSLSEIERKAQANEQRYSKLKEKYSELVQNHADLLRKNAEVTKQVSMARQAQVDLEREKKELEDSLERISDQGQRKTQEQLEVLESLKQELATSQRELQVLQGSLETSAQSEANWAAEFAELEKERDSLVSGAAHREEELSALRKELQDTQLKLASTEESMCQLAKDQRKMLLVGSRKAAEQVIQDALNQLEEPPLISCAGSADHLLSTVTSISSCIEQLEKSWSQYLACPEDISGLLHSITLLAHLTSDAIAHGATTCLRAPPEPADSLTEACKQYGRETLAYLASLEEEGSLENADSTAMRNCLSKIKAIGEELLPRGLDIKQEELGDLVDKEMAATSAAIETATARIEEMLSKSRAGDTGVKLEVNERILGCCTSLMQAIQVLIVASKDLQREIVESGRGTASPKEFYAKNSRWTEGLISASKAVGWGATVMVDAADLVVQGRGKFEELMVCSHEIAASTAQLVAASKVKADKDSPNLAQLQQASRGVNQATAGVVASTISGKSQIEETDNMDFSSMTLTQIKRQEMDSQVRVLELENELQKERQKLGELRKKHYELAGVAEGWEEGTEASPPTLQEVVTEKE
inactive: [1] 0.137 | [2] -0.009 | [3] 0.106 | [4] 0.019 | [5] 0.045

HTATIP2 isoform 3 (UniProt Q9BUP3)
inactive: [1] 0.063 | [2] 0.031 | [3] 0.059 | [4] 0.028 | [5] -0.03

GALNT2 (UniProt Q10471)
UniProt Q10471, sequence (Q10471 whole entry, looked up): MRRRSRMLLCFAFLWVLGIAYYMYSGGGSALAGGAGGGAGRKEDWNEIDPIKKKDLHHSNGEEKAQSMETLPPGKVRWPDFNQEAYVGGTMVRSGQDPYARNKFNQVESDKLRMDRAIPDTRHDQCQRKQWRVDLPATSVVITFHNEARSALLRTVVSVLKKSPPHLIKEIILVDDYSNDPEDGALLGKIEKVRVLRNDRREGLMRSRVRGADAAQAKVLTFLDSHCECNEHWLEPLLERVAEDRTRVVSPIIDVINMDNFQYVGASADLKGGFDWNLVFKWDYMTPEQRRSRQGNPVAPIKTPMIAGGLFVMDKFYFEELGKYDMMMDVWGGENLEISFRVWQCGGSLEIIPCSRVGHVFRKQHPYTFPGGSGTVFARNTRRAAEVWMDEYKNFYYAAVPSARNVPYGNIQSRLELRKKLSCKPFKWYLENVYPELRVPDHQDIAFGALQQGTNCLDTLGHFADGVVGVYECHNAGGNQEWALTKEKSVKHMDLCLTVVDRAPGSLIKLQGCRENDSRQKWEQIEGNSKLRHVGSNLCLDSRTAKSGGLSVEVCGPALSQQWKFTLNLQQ
inactive: [1] 0.008 | [2] 0.057 | [3] 0.001 | [4] 0.007 | [5] -0.004

HDAC10 (UniProt Q969S8)
inactive: [1] -0.061 | [2] -0.028 | [3] 0.07 | [4] 0.12 | [5] -0.051

HAX1 (UniProt O00165)
inactive: [1] -0.112 | [2] -0.008 | [3] 0.063 | [4] 0.008 | [5] -0.002

HDHD2 (UniProt Q9H0R4)
inactive: [1] -0.044 | [2] 0.006 | [3] -0.003 | [4] 0.03 | [5] -0.031

HIKESHI (UniProt Q53FT3)
inactive: [1] 0.014 | [2] 0.12 | [3] 0.149 | [4] -0.091 | [5] -0.027

HEATR5B (UniProt Q9P2D3)
inactive: [1] -0.029 | [2] -0.015 | [3] 0.052 | [4] -0.071 | [5] 0.016
